SW480 rerep = inducers of DNA re-replication in SW480 colon cancer cells; SW480 DNA re-replication, Hoechst DNA content imaging, 48 h; Potency, µM (highest dose often 46.1 µM), for inactives: top-dose re-replication activation, usual class: activators; 340,000 tested, 1.8% active; AID 624297; also: % of control where 0% means no effect; nearly all actives have a fitted effect of over 55% in size
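Image-based DNA-content assay: after two days of treatment, nuclei were labelled with the DNA dye Hoechst and imaged, and hits were compounds raising the count of nuclei showing high fluorescence intensity.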
HT1080NT lethal = kills 2HG-producing HT-1080-NT fibrosarcoma cells | HT-1080-NT fibrosarcoma viability, CellTiter-Glo ATP luminescence, 48 h | Potency, µM (doses to about 46.1 µM), without a hit: at the highest dose activity, negative = less viability, actives largely listed as cytotoxic | 360,000 tested, 1.6% active;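 also: NT is the 2HG producing partner of a matched IDH1 knockdown line; 0% = DMSO-treated cells and -100% = media-only wells without cells; nearly all actives have a fitted effect of over 55% in size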
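Read-out is CellTiter-Glo luminescence after 10 minutes at room temperature, following 48 hours' compound treatment of HT-1080-NT cells (750 cells/well, RPMI, 5% FBS, 37 degrees C).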
MCF10A rereplic = inducers of DNA re-replication in MCF 10A breast cells; MCF 10A DNA re-replication, Hoechst nuclear intensity, 48 h; Potency, µM (highest dose often 46.1 µM), inactives show at the highest dose activity, positive = re-replication, usual class: activators; 350,000 tested, 2.9% active; also: % of control where 0% means no effect; nearly all actives have a fitted effect of over 50% in size
KB-V1 cytotox = kills drug-selected multidrug resistant KB-V1 cells; Potency, µM (top dose mostly 46.1 µM), usual class: cytotoxic; KB-V1 MDR cells viability, CellTiter-Glo, 72 h; 400,000 tested, 3.4% active; also: % is scaled to controls: 0 for no effect and ±100 for the full control effect; nearly all actives have a fitted effect of over 60% in size
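Readout: CellTiter-Glo luminescence, 10 min after addition. Cells: KB-V1 MDR subline, 72 h at 37 degrees C with compound. Analysis: corrected, normalized data fitted to concentration-effect curves.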
HT1080 IDH1KD tx = kills HT-1080 cells with IDH1 knockdown | 360,000 tested, 2% active | AID 686971 | HT-1080 IDH1 knockdown viability, ATP luminescence, 48 h | Potency, µM (doses to about 46.1 µM), inactives show at the highest dose activity, negative = toxicity, hits mostly cytotoxic;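 also: 0% = DMSO wells and -100% = cell-free medium wells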
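Cytotoxicity counter-line: IDH1KD HT-1080, 48 h, CellTiter-Glo. Curves classed by r2, magnitude and activity.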
KB-3-1 cytotox = kills parental KB-3-1 adenocarcinoma cells; Potency, µM (series often up to 46.1 µM), usual class: cytotoxic; KB-3-1 viability, CellTiter-Glo ATP luminescence, 72 h; 400,000 tested, 1.4% active; AID 1347075; also: % is scaled to controls: 0 for no effect and ±100 for the full control effect; nearly all actives have a fitted effect of over 60% in size
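Here the drug-naive KB-3-1 line serves as comparator for MDR sub-line selectivity; cells received compound titrations, 72 h at 37 °C, then CellTiter-Glo readout.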
* marks the source's active call; other numbers are inactive results. Sampled rows, rich in hits. Any-hit rate of the full collection: about 7.9%. Calls follow the shape of the dose curve; as a rule, active = well fitted curve in the direction sought with a large enough effect; inconclusive = small, poorly fitted or top-dose-only effect, or another doubt; inactive = no such curve, though single readings can be large; an effect the other way counts as inactive or inconclusive. Potency is read from the fitted curve at half-maximal effect.

How did CCCc1ccc(C2C3=C(CC(C)(C)CC3=O)NC3=C2C(=O)c2ccccc23)cc1 (configuration not stated) do in these assays?
SW480 rerep: -3%; HT1080NT lethal: inconclusive; MCF10A rereplic: 5%; KB-V1 cytotox: 21µM*; HT1080 IDH1KD tx: inconclusive; KB-3-1 cytotox: inconclusive

What do the screens show for `CCN(CC)CCCN(C(=O)c1ccccc1C)c1nc(-c2ccc(OC)cc2)cs1`?
SW480 rerep: -3%; HT1080NT lethal: -26%; MCF10A rereplic: 6%; KB-V1 cytotox: inactive; HT1080 IDH1KD tx: -22%; KB-3-1 cytotox: inactive

What do the screens show for `O=c1c2c3c(sc2nnn1Cc1ccc(Br)cc1)CCCC3`?
KB-V1 cytotox: inactive; KB-3-1 cytotox: inactive

What do the screens show for `CCC(C(=O)NCc1ccc2c(c1)CCN2C(=O)c1ccc(F)cc1)c1ccccc1` (configuration not stated)?
KB-V1 cytotox: inactive; KB-3-1 cytotox: inconclusive

Results for Cc1nc(Sc2ccc(Cl)cc2)c(C#N)c(C)c1[N+](=O)[O-] ?
SW480 rerep: inconclusive; HT1080NT lethal: inconclusive; MCF10A rereplic: 18µM*; KB-V1 cytotox: inconclusive; HT1080 IDH1KD tx: inconclusive; KB-3-1 cytotox: inactive

Results for CC(=O)NC(c1cc(Cl)c2cccnc2c1O)C1CC1 (configuration not stated) ?
SW480 rerep: 1.3µM*; MCF10A rereplic: inconclusive; KB-V1 cytotox: 16µM*; KB-3-1 cytotox: inactive

How did Cc1ccn2c(Nc3ccc4c(c3)OCCO4)c(-c3ccc(N(C)C)cc3)nc2c1 do in these assays?
KB-V1 cytotox: inconclusive; KB-3-1 cytotox: inactive

What do the screens show for `Cc1ccc(NC(=O)Cc2coc3ccc(C(C)C)cc23)cc1Cl`?
KB-V1 cytotox: 16µM*; KB-3-1 cytotox: inconclusive

What do the screens show for `O=[N+]([O-])c1ccc(COc2cccc(CNc3ccc(F)cc3)c2)cc1`?
SW480 rerep: -2%; HT1080NT lethal: 2%; MCF10A rereplic: 18%; KB-V1 cytotox: 21µM*; HT1080 IDH1KD tx: -6%; KB-3-1 cytotox: inactive

Results for COc1ccc(-c2cnc3c(NC(C)=O)cc(-c4ccsc4)cn23)cc1OC ?
HT1080NT lethal: -23%; KB-V1 cytotox: inconclusive; HT1080 IDH1KD tx: -28%; KB-3-1 cytotox: inactive

What do the screens show for `Cc1oc(-c2cccc(Cl)c2)nc1CN1CCC(C(=O)NC2CC2)CC1`?
SW480 rerep: 4%; HT1080NT lethal: 13%; MCF10A rereplic: 1%; KB-V1 cytotox: inactive; HT1080 IDH1KD tx: 15%; KB-3-1 cytotox: inactive

How did COc1ccc2c(c1)CCc1c(C(=O)N3CC4(C)CC3CC(C)(C)C4)noc1-2 (configuration not stated) do in these assays?
SW480 rerep: 2%; HT1080NT lethal: inconclusive; MCF10A rereplic: inconclusive; KB-V1 cytotox: inactive; HT1080 IDH1KD tx: inconclusive; KB-3-1 cytotox: inactive

How did CCOc1ccccc1NC(=O)Cn1c(=O)n(-c2ccc(F)cc2)c(=O)c2sc3ccccc3c21 do in these assays?
KB-V1 cytotox: inactive; KB-3-1 cytotox: inconclusive

Results for Cn1c(SCC(=O)Nc2cc(Cl)cc(Cl)c2)nnc1-c1ccc2nonc2c1 ?
SW480 rerep: 18µM*; HT1080NT lethal: -11%; MCF10A rereplic: 18µM*; KB-V1 cytotox: inconclusive; HT1080 IDH1KD tx: -2%; KB-3-1 cytotox: inactive

How did CCn1c(C)c(C)c2cc(C(=O)N3CCc4ccccc4C3)ccc21 do in these assays?
SW480 rerep: inconclusive; HT1080NT lethal: inconclusive; MCF10A rereplic: 3.7µM*; KB-V1 cytotox: inconclusive; HT1080 IDH1KD tx: 16µM*; KB-3-1 cytotox: 13µM*

What do the screens show for `C[C@@H]1[C@@H](Sc2ccccc2)CC(=O)O[C@@H]1c1ccc(-c2ccccc2)cc1`?
SW480 rerep: 28%; HT1080NT lethal: inconclusive; MCF10A rereplic: 101%; KB-V1 cytotox: inconclusive; HT1080 IDH1KD tx: inconclusive; KB-3-1 cytotox: inconclusive

How did Cc1cc(C)c(C)c(S(=O)(=O)N2CCC(C(=O)NCC(c3ccccc3)N(C)C)CC2)c1C (configuration not stated) do in these assays?
SW480 rerep: 177%; HT1080NT lethal: inconclusive; MCF10A rereplic: inconclusive; KB-V1 cytotox: inactive; HT1080 IDH1KD tx: 18µM*; KB-3-1 cytotox: inactive

What do the screens show for `Cc1ccc(S(=O)(=O)c2nc(Nc3ccccc3C#N)sc2Cl)cc1`?
SW480 rerep: -15%; HT1080NT lethal: -2%; MCF10A rereplic: 25%; KB-V1 cytotox: inactive; HT1080 IDH1KD tx: 2%; KB-3-1 cytotox: inactive

What do the screens show for `Cc1cc(C)cc(Nc2cc(-c3ccccc3)nc(C)n2)c1`?
KB-V1 cytotox: inconclusive; KB-3-1 cytotox: inactive

How did CCCNC(=O)C1(C)CCN1C(=O)Cc1ccc(C(C)C)cc1 (configuration not stated) do in these assays?
HT1080NT lethal: 17%; KB-V1 cytotox: inactive; HT1080 IDH1KD tx: 2%; KB-3-1 cytotox: inactive

Results for CCN(CC)c1ccc(/C=N/NC(=S)NC)c(O)c1 ?
SW480 rerep: -5%; HT1080NT lethal: -18%; MCF10A rereplic: 1.3µM*; KB-V1 cytotox: inactive; HT1080 IDH1KD tx: -17%; KB-3-1 cytotox: 9.2µM*

What do the screens show for `CC(C)C[C@H]1CN(CCCC[C@H]2CNC(=O)C(=O)N2CCC2CCCCC2)C(=O)C(=O)N1CCC1CCCCC1`?
HT1080NT lethal: 1%; KB-V1 cytotox: inactive; HT1080 IDH1KD tx: 23µM*; KB-3-1 cytotox: inconclusive

What do the screens show for `CCCCNC(=O)C(CC)Sc1nnc(-c2ccc(OC)c(OC)c2)c(-c2ccc(OC)c(OC)c2)n1` (configuration not stated)?
KB-V1 cytotox: inactive; KB-3-1 cytotox: inactive

What do the screens show for `CC(C)N1CCc2c(sc(NC(=O)c3nc4ccccc4s3)c2C(N)=O)C1`?
SW480 rerep: inconclusive; HT1080NT lethal: inconclusive; MCF10A rereplic: 23%; KB-V1 cytotox: inconclusive; HT1080 IDH1KD tx: -28%; KB-3-1 cytotox: inactive

Results for COc1ccccc1C(=O)NNC1=C(C(=O)C(F)(F)F)CCC1 ?
SW480 rerep: 2.6µM*; HT1080NT lethal: 3.5µM*; MCF10A rereplic: 4.1µM*; KB-V1 cytotox: inactive; HT1080 IDH1KD tx: 2.2µM*; KB-3-1 cytotox: inactive

How did Cc1ccc(NC(=O)Cc2nn(C)c(=O)c3ccccc23)cc1F do in these assays?
SW480 rerep: 7%; HT1080NT lethal: inconclusive; MCF10A rereplic: 9%; KB-V1 cytotox: 2.1µM*; HT1080 IDH1KD tx: inconclusive; KB-3-1 cytotox: 7.3µM*

What do the screens show for `C=Cc1ccc(Cn2c(C(=O)O)c(CNCc3cccs3)c3ccc(C)cc32)cc1`?
KB-V1 cytotox: inactive; KB-3-1 cytotox: inactive
